Assay results reported in PubChem BioAssay AID1508636 (National Center for Advancing Translational Sciences (NCATS), 2021).
Results filed as inconclusive are left out. Calls of active or inactive are those of the source. Calls follow the shape of the dose curve; as a rule, active = well fitted inhibition curve with a large enough effect; inconclusive = small, poorly fitted or top-dose-only effect; inactive = flat fitted curve, though single readings scatter. *1 amine or outer side, *2 acyl side, *3 side chain or, on linkers, in order; H or OH if unused. Where a SMILES comes first, the peptide text is derived from it. Bridges are numbered along the chain shown (N, C = ends). Roman numbers before positions name the chains, in order. [ ]: non-standard residue; d: D form. The star is where a group is joined. ξ: configuration not given here. Actinocin(9to1) = Cc1c2oc3c(C)ccc(C(=O)[*:1])c3nc-2c(C(=O)[*:2])c(N)c1=O; ξNMeV = CNC(C(=O)O)C(C)C; Cbz = O=C(OCc1ccccc1)*; Nva = CCC[CH](N)C(=O)O; ξV = CC(C)C(N)C(=O)O; Sar = CNCC(=O)O

Target: ATP-dependent translocase ABCB1 (Homo sapiens) (UniProt P08183)
Assay: qHTS for characterization and localization of zebrafish homologs of the human ABCB1 multidrug transporter: P-gp overexpressing MDR-19 cells
Conditions: MDR-19 cells overexpressing P-gp, CellTiter-Glo luminescence viability, 72 h; series mostly up to 46.1 µM
Procedure, shortened: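 Empty-vector, P-gp-overexpressing MDR-19 and zebrafish abcb4- or abcb5-transfected cells were exposed to ~90 P-gp substrates at varying concentrations for 72 h at 37C. Viability was read by CellTiter-Glo luminescence; cytotoxic meant inhibitory curve class, >50% maximal response and AC50 < 10 uM.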

ATP-dependent translocase ABCB1 (Homo sapiens), sequence (P08183 whole entry, looked up): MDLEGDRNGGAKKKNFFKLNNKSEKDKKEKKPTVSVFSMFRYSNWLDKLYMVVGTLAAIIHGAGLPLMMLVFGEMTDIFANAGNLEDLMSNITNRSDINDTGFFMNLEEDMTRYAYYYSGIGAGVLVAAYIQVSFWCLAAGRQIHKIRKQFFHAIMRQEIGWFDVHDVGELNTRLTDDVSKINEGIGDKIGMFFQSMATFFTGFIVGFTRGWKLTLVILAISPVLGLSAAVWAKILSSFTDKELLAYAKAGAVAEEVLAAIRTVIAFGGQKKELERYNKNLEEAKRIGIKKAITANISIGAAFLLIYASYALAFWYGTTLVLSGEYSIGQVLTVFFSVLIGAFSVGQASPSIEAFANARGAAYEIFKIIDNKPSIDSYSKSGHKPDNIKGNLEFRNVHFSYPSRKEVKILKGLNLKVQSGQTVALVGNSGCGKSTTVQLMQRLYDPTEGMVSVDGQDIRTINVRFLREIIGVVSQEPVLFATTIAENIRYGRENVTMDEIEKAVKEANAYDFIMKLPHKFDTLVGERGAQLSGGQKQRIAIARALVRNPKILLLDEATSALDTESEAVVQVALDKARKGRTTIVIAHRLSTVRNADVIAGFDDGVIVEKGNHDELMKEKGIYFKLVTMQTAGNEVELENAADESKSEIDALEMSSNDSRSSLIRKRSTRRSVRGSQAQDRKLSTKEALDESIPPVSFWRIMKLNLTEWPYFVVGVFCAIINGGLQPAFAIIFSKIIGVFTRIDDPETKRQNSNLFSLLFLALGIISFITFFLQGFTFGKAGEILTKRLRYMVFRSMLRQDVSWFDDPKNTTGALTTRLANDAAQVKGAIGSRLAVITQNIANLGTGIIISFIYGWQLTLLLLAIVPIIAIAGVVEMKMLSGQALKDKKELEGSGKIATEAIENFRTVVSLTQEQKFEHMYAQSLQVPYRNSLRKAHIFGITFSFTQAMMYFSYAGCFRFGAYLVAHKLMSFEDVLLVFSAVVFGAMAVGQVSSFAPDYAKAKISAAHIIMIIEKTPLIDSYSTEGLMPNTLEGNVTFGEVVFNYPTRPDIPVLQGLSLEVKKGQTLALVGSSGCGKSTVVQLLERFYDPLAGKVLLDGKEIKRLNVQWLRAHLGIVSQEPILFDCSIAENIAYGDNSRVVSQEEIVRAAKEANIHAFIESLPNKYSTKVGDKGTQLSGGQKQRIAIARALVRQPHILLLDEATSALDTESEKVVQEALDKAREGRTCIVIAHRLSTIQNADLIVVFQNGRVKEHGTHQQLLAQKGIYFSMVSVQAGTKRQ

| SMILES | Potency |
| --- | --- |
| CCCC(C=O)NC(=O)C(CC(C)C)NC(=O)C(CC(C)C)NC(=O)OCc1ccccc1 (stereo not drawn) (Cbz-Leu-Leu-[Nva]-aldehyde; configuration not given here) | 4.18 µM (active) |
| NC(=O)Nc1cc(-c2cccc(F)c2)sc1C(=O)N[C@H]1CCCNC1 | 8.33 µM (active) |
| CN(C)C1CCN(C(=O)c2ccc(NC(=O)Nc3ccc(-c4nc(N5CCOCC5)nc(N5CCOCC5)n4)cc3)cc2)CC1 | inactive |
| CC(C)CC(=O)Nc1n[nH]c2c1CN(C(=O)C1CCN(C)CC1)C2(C)C | inactive |
| CC(=O)C1(O)Cc2c(O)c3c(c(O)c2C(OC2CC(N)C(O)C(C)O2)C1)C(=O)c1c(O)cccc1C3=O (stereo not drawn) | 0.148 µM (active) |
| CCCCc1nc2cc(C=CC(=O)NO)ccc2n1CCN(CC)CC | 5.26 µM (active) |
| O=C(NC1CC1)c1cccc(-c2ccc3c(NC(=O)C4CC4)n[nH]c3c2)c1 | inactive |
| COc1cccc2c1C(=O)c1c(O)c3c(c(O)c1C2=O)C[C@@](O)(C(=O)CO)C[C@H]3O[C@H]1C[C@H](N)[C@@H](O)[C@H](C)O1 | 11.8 µM (active) |
| CN(c1ncccc1CNc1nc(Nc2ccc3c(c2)CC(=O)N3)ncc1C(F)(F)F)S(C)(=O)=O | 18.7 µM (active) |
| CN(C)C1CCN(C(=O)c2ccc(NC(=O)Nc3nc(N4CCOCC4)nc(N4CCOCC4)n3)cc2)CC1 | inactive |
| Cc1c2oc3c(C)ccc(C(=O)N[C@@H]4C(=O)NC(C(C)C)C(=O)N5CCC[C@H]5C(=O)N(C)CC(=O)N(C)C(C(C)C)C(=O)O[C@@H]4C)c3nc-2c(C(=O)N[C@@H]2C(=O)NC(C(C)C)C(=O)N3CCC[C@H]3C(=O)N(C)CC(=O)N(C)C(C(C)C)C(=O)O[C@@H]2C)c(N)c1=O (stereo partly drawn) (I: T[ξV]P[Sar][ξNMeV] / II: T[ξV]P[Sar][ξNMeV]; ester I:1-I:C, II:1-II:C; linker I:N-II:N via Actinocin(9to1)) | 0.469 µM (active) |
| C=CCNC1=C2CC(C)CC(OC)C(O)C(C)/C=C(\C)C(OC(N)=O)C(OC)/C=C/C=C(\C)C(=O)NC(=CC1=O)C2=O (stereo not drawn) | 10.5 µM (active) |
| C/C=C1/NC(=O)C2CSSCCC=CC(CC(=O)NC(C(C)C)C(=O)N2)OC(=O)C(C(C)C)NC1=O (stereo not drawn) | 7.43 µM (active) |
